Assay results from PubChem BioAssay (NCATS).
Results filed as inconclusive are left out. The source made the active and inactive calls. The call rests on the fitted dose curve; in most records, active means well fitted inhibition curve with a large enough effect; inconclusive means small, poorly fitted or top-dose-only effect, or effect the other way; inactive means flat fitted curve, though single readings scatter.

Assay: qHTS for Inhibitors of Plasmodium falciparum (CP250) proliferation (AID 504320)
Conditions: P. falciparum CP250 in erythrocytes, SYBR Green DNA, 72 h; series mostly up to 6.7 µM
Excerpt: Plasmodium falciparum is a virulent malarial parasite that kills 1-2 million people worldwide each year. Malaria not only inflicts tremendous suffering and morbidity on the human population, but has dramatically influenced the course of civilization with profound sociological and economic implications (Shah, S. 2010). Transmitted by mosquitoes, the sporozoite form of the parasite enters the blood stream to infect hepatocytes, where they become merozoites that infect red blood cells (erythrocytes). Within erythrocytes, merozoites begin a […] cycle of growth and division, after which the parasite is released to infect new red blood cells. Gametocytes, which form within erythrocytes as well, circulate in the bloodstream and are ingested by the mosquito, thereby completing the life cycle (see CDC website). To profile malarial lines for differential chemical responses and to identify inhibitors of malarial growth, an assay that measures P. falciparum growth and replication within erythrocytes was employed. This assay uses a DNA binding fluorescent dye (SYBR Green) to detect parasite DNA following cell lysis. Because mature erythrocytes lack DNA, only Plasmodium-derived DNA is detected. The P. falciparum line cp250, derived from a malarial isolate from Cambodia, (Mu, J., et al. 2010) was added to the panel of lines, Dd2, HB3, 7G8 and GB4 in this study. Laboratory of Assay Development and Screening Technology [ADST] and NIH Chemical Genomics Center [NCGC] Boston University, Chemistry Department, Center for Chemical Methodology and Library Development [CMLD-BU] NIH National Institute of Allergy and Infectious Diseases [NIAID]
ADST Assay Protocol Summary: The 1536-well SYBR Green viability assay was based on the method of Bennett et al (2004) and described previously in 1536-well format (Yuan J., et al. 2009). For screening 3 ul culture medium was dispensed into 1536 well black clear bottom plates (Aurora Biotechnologies) using a Multidrop Combi (Thermo Fisher Scientific Inc.), 23 nL compounds in DMSO were added by a pin transfer (Cleveland, P.H. and Koutz, P.J, 2005) using a pin tool-based delivery system (Kalypsys), and 5 ul of erythrocytes infected with P. falciparum one of five lines (cp250, Dd2, HB3, 7G8 or GB4, 0.3% parasitemia, 2.5% hematocrit final concentration) were added. The plates were incubated at 37C in a humidified incubator in 5% CO2 for 72 h, and 2 ul lysis buffer (20 mM Tris HCl, 10 mM EDTA, 0.16% saponin, 1.6% triton X, 10X SYBR Green I (supplied as 10,000X final concentration by Invitrogen) was added to each well. The plates were mixed for 25 sec with gentle shaking and incubated overnight at room temperature in the dark. The following morning, fluorescence intensity at 485(14) nm excitation and 535(25) nm emission wavelengths was measured on an EnVision (Perkin Elmer) plate reader. Plate reads were normalized relative to the control inhibitor (0.29 uM artemisinin) and vehicle (DMSO) wells present on each plate and then corrected by an algorithm using vehicle-only control plates at the beginning and end of the compound plate stack. References Shah, S. (2010). The Fever: how malaria has ruled humankind for 500,000 years. New York, Sarah Crichton Books. CDC web site, http://www.cdc.gov/malaria/about/biology/index.html Mu, J., Myers, R.A., Jiang, H., Liu, S., Ricklefs, S., Waisberg, M., Chotivanich, K., Wilairatana, P., Krudsood, S., White, N.J., et Plasmodium falciparum genome-wide scans for positive selection, recombination hot spots and resistance to antimalarial drugs Nature Genetics 2010, 42, pp 268-271 Bennett TN, Paguio, M., Gligorijevic, B., Seudieu, C., Kosar, A. D., Davidson, E., and Roepe, P. D. Novel, rapid, and inexpensive cell-based quantification of antimalarial drug efficacy Antimicrobial Agents Chemother. 2004, 48(5): pp 1807-10 Yuan J, Johnson RL, Huang RL, Wichterman J, Jiang HY, Hayton K, Fidock DA, Wellems TE, Inglese J, Austin CP, Su XZ. […]

Potency, inactive:
COC(=O)N[C@@H](c1cccc(C)c1)[C@]1(C(=O)OC)CCCC1=O
Brc1ccc2c(c1)c1cc(Br)ccc1n2CC1CO1 (stereo not given)
C=CC[C@@H]1C=C[C@H](ON=C(C)CCN2CCCCc3nc(C)c(C)cc32)[C@H](CO)O1
COC(=O)N1C2CC3(C)C=C(C)OC1(C)C3c1ccccc12 (stereo not given)
COC(=O)C1=C(C(=O)OC)[C@@H]2N(C)c3ccccc3[C@@]23C[C@@H](C(=O)OC)N(C(=O)NCCBr)C3=N1
O=C1CCCC=C1C(O)CCOCc1ccccc1 (stereo not given)
C=CC1=C2C=C(C3CC3)N(c3ccc(OC)cc3)C=C2C(=O)C(C)(OC(=O)c2ccco2)C1=O (stereo not given)
COc1ccc(-c2nc3c(c4c2C[C@H](c2ccccc2)OC4)CN(S(=O)(=O)c2ccc(Cl)c4nonc24)CC3)c(C)c1
CC1=CC[C@@H](C)O[C@@]2(C1)C(=O)N(Cc1ccc(F)cc1)c1ccccc12
C[C@@H]1C=CCCO[C@]12C(=O)N(Cc1ccc(Br)cc1)c1ccccc12
CC(C)=CCCC(C)=CCON=C1C[C@@H](O)[C@@H](O)[C@@H]2[C@H]3C(=O)N(Cc4ccccc4)C(=O)[C@@H]3CC[C@@H]12
C[C@@H]1CC[C@H]2C(=O)N3[C@@H](CC[C@@H](C)[C@@H]3c3ccc(-c4ccco4)cc3)C(=O)N2[C@@H]1c1ccc(-c2ccco2)cc1
CCN1C(=NCc2ccccc2)NC(c2cccc(C(F)(F)F)c2)C(C(=O)OC)=C1C (stereo not given)
COCCN1C(=O)N[C@@H](CCc2ccccc2)[C@H](C(C)=O)[C@H]1C
O=C(NC(CC1=CCCCC1)c1ccccc1)C(F)(F)F (stereo not given)
C=CCCCC=C(C)[C@H](OCc1ccc(OC)cc1)[C@H](CCC=C(C)C(N)=O)OC
C=C(C)C(=O)C=Cc1ccc(Br)cc1
C#CCCCON=C1C[C@@H](O)[C@H](O)[C@H]2[C@@H]3C(=O)N(C[C@@H]4CCCO4)C(=O)[C@@H]3CC[C@H]12
COc1cccc(CC(=O)N2CCc3nc(COc4ccccc4)c4c(c3C2)CO[C@@H](C)C4)c1
C=CCOC(=O)C1(C(NC(=O)OC)c2ccccc2)C(=O)Cc2ccccc21 (stereo not given)
C=CCN1C(=O)[C@]2(OCCC=C[C@H]2C)c2ccccc21
Cc1c(O)c(=O)c2ccccc2n1C
COc1cccc2c1C1(CCCCC1)CC2NC(=O)C(F)(F)F (stereo not given)
COC1=C[C@@H](C(=O)N[C@H]2CCCC[C@H]2NC(C)=O)[C@@H](C)[C@H](c2ccccc2)CC1=O
COc1cc2c(c(OC)c1OC)C1(c3ccccc3)CCCCCC1[C@@H]2NC(=O)C(F)(F)F (stereo not given in full)
CC1(OC(=O)C2CCCC2)C(=O)C=C2C=C(c3ccsc3)N(CC3CC3)C=C2C1=O (stereo not given)
CC(C)[C@@H](OCc1ccccc1)[C@H](C)C=NO[C@H](C)c1cn([C@@H]2COC[C@@H]2O)nn1
COCCN1C(=O)C2=C(C1=O)C1N(C)c3ccccc3[C@@]13C[C@@H](CO)N(C(C)=O)C3=N2 (stereo not given in full)
COc1cccc([C@H]2Oc3ccc(OC)cc3C(=NO[C@@H](C)c3cc(-c4c(C)cc(C)cc4C)no3)[C@H]2O)c1
COC(=O)N[C@@H](c1ccco1)[C@]1(C(=O)OC)CCCC1=O
COC(=O)C1=C(C(=O)OC)[C@@H]2N(C)c3ccc(OC)cc3[C@@]23C[C@@H](C(=O)OC)N(C(=O)c2cccs2)C3=N1
CO[C@H](c1ccccc1Br)[C@H](C)C=CCCO
COc1cc(O)c(C(=O)C=Cc2ccccc2)c(O)c1
COC[C@@H](OC(C)=O)[C@H]1OCc2ccccc2[C@@H]1C=Cc1ccccc1
O=C1Nc2cccc(Br)c2[C@@]12O[C@H](COc1ccccc1)CC1=CCCC12 (stereo not given in full)
C=CC1=C2C=C(C3CC3)N(CCCOC(C)C)C=C2C(=O)C(C)(OC(=O)c2ccco2)C1=O (stereo not given)
CC(C)=CCCC(C)=CCN1C(=O)[C@@]2(C[C@@H](C)C[C@@H](C)O2)c2ccccc21
COCCN1C(=O)N[C@@H](c2cccc(C(F)(F)F)c2)[C@H](C(C)=O)[C@H]1C
COC(=O)C1=C(C)N(Cc2ccccc2)C(=NCc2ccc3c(c2)OCO3)NC1CCc1ccccc1 (stereo not given)
COC(=O)[C@H](Cc1ccccc1)NC(=O)O[C@@H]1C(=O)c2cc(Br)ccc2O[C@H]1c1ccc2c(c1)OCO2
